Experiment [1] deals with Estrogen receptor (Homo sapiens) (UniProt P03372). Briefly: CCTE_Deisenroth_AIME_384WELL_LUC_Shift: CCTE's 384-well Estrogen Receptor Transactivation Assay with AIME metabolic competence data shift (ERTA luciferase; difference in metabolism positive and negative), Deisenroth Lab (AID 2284041).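 Note: shift is response with S9 minus without S9 so positive means metabolism raised ER signal.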 Put shortly: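 Test chemicals (0.002–200 uM, 10-point) were pre-incubated 2 h with alginate microspheres containing phenobarbital/beta-naphthoflavone-induced male Sprague Dawley rat liver S9 or water, then medium was transferred to VM7Luc4E2 cells for 24 h luciferase readout; shift = S9-positive minus S9-negative normalized response.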

A short description of experiment [2]: CCTE_Shafer_MEA_dev_active_electrodes_number: CCTE's Neural Network Formation Assay for Number of Active Electrodes, Shafer Lab (AID 2284040; active = hit-call score of the fitted dose curve at least 0.9, where 1 is the maximum;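 for AC50: potency for loss of active electrodes versus DMSO so lower counts are hits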). The essentials: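 Developing rat cortical networks on MEAs, exposed DIV 0–12. Value is the AUC of active-electrode counts (≥5 spikes/min) from days 5, 7, 9, 12, relative to DMSO.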
A short description of experiment [3]: CCTE_Shafer_MEA_dev_burst_rate: CCTE's Neural Network Formation Assay for Burst Rate, Shafer Lab (AID 2284042).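 For AC50: potency for loss of burst rate below DMSO control.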 The essentials: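 Exposure ran continuously over 12 days of network development in rat cortical cultures, with compound refreshed during full media changes on DIV 5 and 9. Single-electrode bursts per recording time, well-mean over active electrodes, trapezoidal AUC across days 5–12, fitted downward relative to DMSO.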

Experiment [4] in a line: CCTE_Shafer_MEA_dev_bursting_electrodes_number: CCTE's Neural Network Formation Assay for Number of Bursting Electrodes, Shafer Lab (AID 2284043; active = hit-call score of the fitted dose curve at least 0.9, where 1 is the maximum;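 for AC50: potency is for loss of bursting electrodes relative to DMSO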). Put shortly: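 Number of electrodes reaching ≥1 burst every 2 min was recorded at DIV 5, 7, 9 and 12 and collapsed as trapezoidal area under the curve. Cultures were rat cortical neurons on MEA plates, dosed continuously from plating with medium and treatment refreshed on DIV 5 and 9.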

Experiment [5] is described as follows: CCTE_Shafer_MEA_dev_burst_duration_mean: CCTE's Neural Network Formation Assay for Mean Burst Duration, Shafer Lab (AID 2284045).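 For AC50: curve fitted for loss meaning shorter burst duration than DMSO.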 Put shortly: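 Mean single-electrode burst duration (first to last spike), averaged over bursting electrodes per well, then integrated as area-under-curve across recordings at days 5, 7, 9 and 12. Rat cortical cultures on MEAs, compound present from plating, refreshed at feeds.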

Experiment [6] is described as follows: CCTE_Shafer_MEA_dev_interburst_interval_mean: CCTE's Neural Network Formation Assay for Mean Interburst Interval, Shafer Lab (AID 2284046).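 Note: well-mean interburst interval of bursting electrodes as AUC over four recording days; curve fitted for decrease in interburst interval relative to DMSO.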 Put shortly:
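Primary rat cortical neurons on PEI-coated 48-well MEA plates (laminin added with cells at plating) (16 electrodes/well), exposed from plating day 0 with renewal at DIV 5 and 9. Mean inter-burst interval averaged over bursting electrodes, AUC across days 5, 7, 9, 12; DMSO baseline.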

Experiment [7] in a line: CCTE_Shafer_MEA_dev_inter_network_spike_interval_mean: CCTE's Neural Network Formation Assay for Mean Inter-network Spike Interval, Shafer Lab (AID 2284047). Put shortly:
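Mean time between consecutive network-spike peaks, recorded extracellularly (adaptive spike detection) on DIV 5, 7, 9 and 12, summarized as trapezoidal AUC. Rat cortical cultures on MEAs dosed continuously days 0–12, re-dosed at feeds; loss-of-signal fit relative to DMSO.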

Experiment [8] is described as follows: CCTE_Shafer_MEA_dev_network_spike_peak: CCTE's Neural Network Formation Assay for Mean Number of Electrodes in Network Spike, Shafer Lab (AID 2284049).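 For AC50: fitted for loss of signal meaning fewer electrodes in network spikes than DMSO.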 Put shortly: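 Rat cortical primary culture, 1.5 x 10^5 cells/well, 48-well MEA (16 electrodes/well). Dosing day 0 through DIV 12, full media/compound exchange DIV 5, 9. AxIS adaptive spike detection; AUC over days 5/7/9/12; loss-of-signal vs DMSO.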

Another experiment deals with DIO2 (gene 1734). The experiment can be described thus: CCTE_GLTED_hDIO2: CCTE's human Deiodinase 2 (DIO2) Inhibition Assay, Great Lakes Toxicology and Ecology Division (GLTED) Lab (AID 2284050; active = hit-call score of the fitted dose curve at least 0.9, where 1 is the maximum). Put shortly: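 Triplicate cell-free incubations (3 h) of human DIO2 with chemical preceded colorimetric Sandell-Kolthoff quantitation of liberated iodide; DMSO served as negative control for curve fitting.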

Experiment [9] can be described thus: CCTE_Shafer_MEA_dev_spike_duration_mean: CCTE's Neural Network Formation Assay for Mean Spike Duration, Shafer Lab (AID 2284051).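 For AC50: potency for a decrease in mean network spike duration versus DMSO.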 Put shortly: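 Spontaneous activity was recorded on days 5, 7, 9 and 12 from rat cortical cultures grown on microelectrode arrays and dosed continuously from day 0, with media and compound renewed after the DIV 5 and 9 recordings. Network-spike duration was collapsed by area under the curve.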

Experiment [10] can be described thus: CCTE_Shafer_MEA_dev_per_network_spike_spike_number_mean: CCTE's Neural Network Formation Assay for Mean Number of Spikes in a Network Spike, Shafer Lab (AID 2284053). Put shortly: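 Mean spike count within each network spike, taken in a 0.05 s window at its peak, was recorded on days 5, 7, 9 and 12 and integrated as trapezoidal area under the curve. Rat cortical cultures on MEA plates received continuous compound from day 0, refreshed at medium changes on DIV 5 and 9.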

Experiment [11] in a line: CCTE_Shafer_MEA_dev_per_network_spike_spike_percent: CCTE's Neural Network Formation Assay for Percent of Spikes in a Network Spike, Shafer Lab (AID 2284054). Put shortly:
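Metric: fraction of spikes falling in a 0.05 s window at network-spike peaks. Recordings were made on days 5, 7, 9 and 12 and collapsed by trapezoidal AUC. Cultures were rat cortical neurons on MEA plates, dosed continuously from plating, re-dosed at media changes.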

The next experiment deals with DIO3 (gene 1735). The experiment can be described thus: CCTE_GLTED_hDIO3: CCTE's human Deiodinase 3 (DIO3) Inhibition Assay, Great Lakes Toxicology and Ecology Division (GLTED) Lab (AID 2284055; active = hit-call score of the fitted dose curve at least 0.9, where 1 is the maximum;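 note: potency is for inhibition seen as loss of released iodide signal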). Put shortly: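 Steps: incubate adenovirus-produced hDIO3 with chemical for 3 hours; detect freed iodide via cerium-arsenic Sandell-Kolthoff colorimetry; compare with DMSO baseline.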

Experiment [12] is described as follows: CCTE_Shafer_MEA_dev_LDH: CCTE's Lactate Dehydrogenase Assay for Cytotoxicity in the Neural Network Formation Assay, Shafer Lab (AID 2284068; active = hit-call score of the fitted dose curve at least 0.9, where 1 is the maximum;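 note: exposure for twelve days from plating with re-dosing on DIV 5 and 9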). Put shortly: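 Primary rat cortical neurons were cultured on PEI-coated MEA plates and exposed from plating through day 12, with compound renewed at medium changes on DIV 5 and 9. LDH activity was read spectrophotometrically; loss of signal versus DMSO indicates reduced viability.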

Experiment [13] in a line: CCTE_Shafer_MEA_acute_AB: CCTE's Alamar Blue Assay for Cytotoxicity in the Neural Acute Assay, Shafer Lab (AID 2284069; active = hit-call score of the fitted dose curve at least 0.9, where 1 is the maximum;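 note: active compounds lower the viability signal compared with DMSO wells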). Put shortly: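 Resazurin reduction (CellTiter Blue, 1:6 in fresh medium) read at ex 544/em 590 nm marks viability loss relative to DMSO. Cells: primary rat cortical neuron networks on microelectrode arrays, treated after baseline recording at 13 or 15 days in vitro.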

The nature of experiment [14]: CCTE_Shafer_MEA_acute_LDH: CCTE's Lactate Dehydrogenase Assay for Cytotoxicity in the Neural Acute Assay, Shafer Lab (AID 2284086; active = hit-call score of the fitted dose curve at least 0.9, where 1 is the maximum;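 note: active means LDH release rises above DMSO vehicle level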). The essentials:
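Cytotoxicity readout: spectrophotometric LDH activity in supernatant of rat primary cortical neurons, post-plating day 13 or 15, sampled after 40 min compound exposure; signal gain relative to DMSO baseline.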

A short description of experiment [15]: CCTE_Shafer_MEA_dev_mutual_information_norm: CCTE's Neural Network Formation Assay for Mutual Information Normalization, Shafer Lab (AID 2284091).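 For AC50: mutual information between electrodes summarised as area under curve across four recording days; potency is for a decrease in mutual information relative to DMSO.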 Put shortly:
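Shared information across electrodes, tracked on days 5, 7, 9 and 12 of network development and collapsed as trapezoidal area under the curve. Rat cortical cultures were treated continuously from plating, with treatment renewed at feeds on DIV 5 and 9; DMSO baseline, negative-direction fit.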

A short description of experiment [16]: CCTE_Shafer_MEA_dev_AB: CCTE's Alamar Blue Assay for Cytotoxicity in the Neural Network Formation Assay, Shafer Lab (AID 2284083; active = hit-call score of the fitted dose curve at least 0.9, where 1 is the maximum;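 note: resazurin reduction fluorescence as viability of cultured neurons; twelve days of exposure from plating with re-dosing on DIV 5 and 9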). Put shortly:
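Resazurin fluorescence, relative to DMSO, gauges viability after twelve days of exposure that began at plating of rat cortical neurons (1.5 x 10^5 cells/well, 48-well MEA); treatment renewed with full medium exchange on DIV 5 and 9.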

Experiment [17] can be described thus: UKN5_HCS_SBAD2_cell_viability: Viability Assessment in the University of Konstanz (UKN) Leist Lab Neurite Outgrowth Assay in human iPSC-derived immature Dorsal Root Ganglia Neurons (UKN5) (AID 2284056). Put shortly: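 iPSC-derived immature peripheral neurons (SBAD2) seeded on Matrigel with CHIR99021, SU5402 and DAPT, dosed 1 h later for 24 h. Viability from Hoechst H-33342 and calcein-AM live staining, high-content imaging; bidirectional fit versus DMSO.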

Experiment [18] can be described thus: UKN5_HCS_SBAD2_neurite_outgrowth: University of Konstanz (UKN) Leist Lab Neurite Outgrowth Assay in human iPSC-derived immature Dorsal Root Ganglia Neurons (UKN5) (AID 2284070). The settings on record: actives raise or lower the signal. The essentials: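 Neurite outgrowth is quantified as calcein-AM-labelled neurite area in human iPSC-derived peripheral neurons treated for 24 h, starting 1 h after plating in medium with CHIR99021 (1.5 uM), SU5402 (5 uM) and DAPT (5 uM).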

Several values for one entry are separate records, joined by “and”; a condition that tells them apart may be missing. Equal entries are not always repeated. Inconclusive results are not listed. The source holds several records for some structures; these can differ, active in one and inactive in another. Activity calls are given as the source filed them. Rule for the calls, unless noted: active = hit-call score of the fitted dose curve at least 0.9, where 1 is the maximum; inactive = score below 0.9.

Sequence of Estrogen receptor (Homo sapiens) (P03372 whole entry, looked up): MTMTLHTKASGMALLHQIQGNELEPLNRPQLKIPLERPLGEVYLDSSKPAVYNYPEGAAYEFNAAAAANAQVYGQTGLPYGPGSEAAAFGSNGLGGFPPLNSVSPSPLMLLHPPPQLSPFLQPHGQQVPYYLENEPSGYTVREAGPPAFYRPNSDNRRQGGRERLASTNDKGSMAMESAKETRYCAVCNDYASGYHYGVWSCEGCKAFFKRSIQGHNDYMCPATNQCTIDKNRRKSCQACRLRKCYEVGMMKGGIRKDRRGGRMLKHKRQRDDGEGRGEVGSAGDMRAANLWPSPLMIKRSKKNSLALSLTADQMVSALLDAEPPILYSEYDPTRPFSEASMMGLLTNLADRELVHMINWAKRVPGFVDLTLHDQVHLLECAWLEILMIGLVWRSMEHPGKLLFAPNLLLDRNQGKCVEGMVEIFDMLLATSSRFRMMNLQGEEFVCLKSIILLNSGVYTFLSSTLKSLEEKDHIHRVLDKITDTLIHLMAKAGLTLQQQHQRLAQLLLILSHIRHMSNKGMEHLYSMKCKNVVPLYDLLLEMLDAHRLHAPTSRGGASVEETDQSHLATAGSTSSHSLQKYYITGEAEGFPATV

In the case of `O=C1CCCN1`, the result in [1] was inactive.
With `O=C(O)C(F)(F)C(F)(F)C(F)(F)C(F)(F)C(F)(F)C(F)(F)C(F)(F)C(F)(F)C(F)(F)C(F)(F)F`, the outcome in experiment [2], in experiment [3], in [4], in experiment [5], in experiment [6] and in experiment [7] was inactive. For the same compound, the result in [8], in [9], in [10], in [11], in experiment [12] and in experiment [13] was inactive. The compound was classed as inactive in experiment [14] and in experiment [15]. In addition, the AC50 is 50 µM (active) and 53.2 µM (active) in the experiment with DIO2 (gene 1734); 19.9 µM (active) and 25.1 µM (active) in the experiment on DIO3 (gene 1735).
With `C=C(C)C#N`, the outcome in experiment [1] was inactive.
`c1cc[c]([Hg][c]2ccccc2)cc1`: the AC50 in [1] is 0.365 µM (active).
Take `CC(=O)C=C(C)C`: the outcome in experiment [1] was inactive.
Consider `CCC(=O)C(CC(C)N(C)C)(c1ccccc1)c1ccccc1` (configuration not stated), for which the AC50 in experiment [2] is 3.55 µM (active); in [3], 4.16 µM (active); in [4] it was 4.45 µM (active); in experiment [6], 4.24 µM (active); in experiment [8], 4.26 µM (active); in [9], 3.49 µM (active). Besides, the AC50 in [10] is 3.36 µM (active); in [11], 7.25 µM (active); in [12] it was 7.25 µM (active); in experiment [15], 6.23 µM (active). The result in [5], in experiment [7], in [13] and in [16] was inactive.
`Cn1sc(Cl)cc1=O`: the AC50 was 4.47 µM (active) in experiment [2]; 5.73 µM (active) in experiment [3]; 5.1 µM (active) in experiment [4]; 7.64 µM (active) in experiment [5]; 7.54 µM (active) in [6]; 3.57 µM (active) in [8]. In addition, the concentration at half-maximal activity (AC50) in [9] was 7.62 µM (active); in experiment [10] it was 3.51 µM (active); in experiment [11], 7.62 µM (active); in [12], 4.61 µM (active); in [16], 5.49 µM (active); in experiment [15], 3.45 µM (active). In [7], the outcome was inactive.
`CCOP(=S)(OCC)Oc1nc(Cl)c(Cl)cc1Cl`: the half-maximal activity concentration (AC50) in experiment [2] was 22.5 µM (active) and 6.77 µM (active) and 22.1 µM (active); in [3], 17.1 µM (active); in experiment [4] it was 23.2 µM (active) and 4.58 µM (active) and 21.5 µM (active); in experiment [6], 15.2 µM (active) and 15 µM (active); in experiment [8], 23 µM (active) and 10 µM (active) and 23.1 µM (active); in experiment [9] it was 23 µM (active) and 15 µM (active) and 21.7 µM (active). Also, the AC50 was 22.1 µM (active) and 23.9 µM (active) in experiment [10]; 23.4 µM (active) and 20.2 µM (active) in experiment [11]; 13.2 µM (active) and 13.7 µM (active) and 24.3 µM (active) in experiment [12]; 18.2 µM (active) and 22.5 µM (active) and 24 µM (active) in experiment [16]; 23.2 µM (active) and 15 µM (active) in experiment [15]. Also, the outcome in [3], in experiment [5], in experiment [6], in experiment [7], in experiment [10] and in [11] was inactive. In addition, the call in [17], in [18] and in experiment [15] was inactive.

Values taken from PubChem BioAssay (EPA / NIEHS).
